Data from PubChem BioAssay AID1910 (Broad Institute, 2009).
Screen size: about 300,000 compounds; about 950 (0.32%) were called active. The sample holds actives, similar compounds and a random draw of the others, so the mix is not that of the screen. A number with no mark means an inactive call.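 The calls were made as follows: active = mean activation of at least 10% of the iron chelator positive control signal, with at least half of replicates also reaching 10%; inconclusive = mean and replicate majority disagree about reaching 10%; inactive = mean and most replicates under 10%.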

assay: hypoxia response element reporter activation – cell-based, U2OS HRE-luciferase, luminescence, primary screen (AID 1910); settings: active compounds read high, screened at 7.5 µM (by protocol), normalized: DMSO 0%, desferrioxamine 100%

SMILES | activation
CCNC(=S)N1CCN(CCN=CC2=C(O)CC(C)(C)CC2=O)CC1 | -0.656%
CN(Cc1cccnc1)C(=O)c1cc(COc2ccc3ncccc3c2)on1 | 39.7% (active)
CC(C)(C)c1ccc(C(=O)N2CCC(C(=O)N3CCCCC3)CC2)cc1 | -0.293%
O=C(CCCCO)c1ccc(O)c(Cl)c1 | -0.731%
O=C(COc1coc(CN2CCN(c3ccccc3)CC2)cc1=O)N1CCc2ccccc21 | 0.142%
Cc1cc(N2CCN(c3ccccc3)CC2)nc(N2CCOCC2)n1 | -0.818%
O=C(NC1CCCC1)c1cc(-c2ccccc2)on1 | 25.3% (active)
Cc1ccc(Cl)cc1NC(=O)c1ccccn1 | 1.23%
Cc1ccccc1C(=O)N1CCC(C(=O)Oc2ccc(C#N)cc2)CC1 | -0.988%
O=C1CCCN2N=C(SCC(=O)Nc3ccc(Br)cc3)SC2=N1 | 20.5% (active)
COC(=O)C1CCN(C(=O)NC2CC(=O)N(c3ccc4c(c3)OCCO4)C2)CC1 (configuration not stated) | 2.77%
CCc1nnc(NS(=O)(=O)c2ccc(NC(=O)c3cccc(OC(F)(F)C(F)F)c3)cc2)s1 | -0.386%
O=C1NC(c2ccccc2)Oc2ccccc21 (configuration not stated) | -0.318%
CC1CN(C(=O)COC(=O)c2cccc(NS(=O)(=O)c3ccccc3)c2)CC(C)O1 (configuration not stated) | -0.538%
COc1ccc(C(=O)Nc2ccc(C(=O)NCC3CCCO3)cc2)c(OC)c1OC (configuration not stated) | -3.72%
C/C(=N\NC(=O)Cc1ccc(Cl)cc1)c1ccccn1 | 17.7% (active)

SMILES | activation
CC(NC(=O)c1ccccc1SCC(=O)N1CCCC1)c1ccccc1 (configuration not stated) | -0.504%
COc1ccccc1CCNC(=O)C(=O)NCCC1CCCCN1S(=O)(=O)c1cccs1 (configuration not stated) | 0.0341%
COc1cc(C2CC(=O)N3CN(Cc4ccccc4)CSC3=C2C#N)ccc1OCc1ccccc1 (configuration not stated) | 227% (active)
CC(C)NC(=O)NC(=O)CSc1nnc(-c2ccccc2F)n1N | 88% (active)
CN(C)CCCNC(=S)N1CCC(c2nc3ccccc3[nH]2)CC1 | 0.0482%
COc1ccc(CNC(=O)C2CCN(C(=O)c3ccccc3)CC2)cc1 | -0.358%
Nc1ccc(C(=O)Nc2ccccc2N)cc1 | 23.2% (active)
Cc1cccc(C(=O)OC(C)CN2CCN(C)CC2)c1 (configuration not stated) | 3.11%
O=C(c1ccc(F)cc1)N1CCC(C(=O)N2CCN(S(=O)(=O)c3ccccc3Br)CC2)CC1 | 1.51%
CCN(CC(=O)Nc1cc(Cl)ccc1C)C(=O)Cn1c(=O)cnc2ccccc21 | -0.594%
Cc1ccc(NC(=O)COC(=O)CNC(=O)c2ccc(Cl)cc2Cl)cc1S(=O)(=O)N1CCOCC1 | -0.357%
CCOC(=O)C1CCN(C(=O)COC(=O)C2CCN(S(=O)(=O)c3ccc4c(c3)OCCO4)CC2)CC1 | 0.496%
CC(=O)N1CCN(CCN=CC2=C(O)CC(C)(C)CC2=O)CC1 | -0.482%
COc1cc(OC)c(OC)cc1CN1CCN(C(=O)c2cccc3ccccc23)CC1 | -7.26%
O=C(NCc1ccc(Cl)cc1)C(=O)NCC1CCCN1S(=O)(=O)c1cccs1 (configuration not stated) | -0.199%
COc1ccc2c(c1)O/C(=C\c1ccccc1O)C2=O | 3.88%
